In PubChem BioAssay (NCATS):
Several values for one entry are separate records, joined by “and”; a condition that tells them apart may be missing. Equal entries are not always repeated. Records with an inconclusive call do not appear. Unmarked numbers belong to inactive results. Activity calls are given as the source filed them. The call rests on the fitted dose curve; in most records, active means well fitted activation curve with a large enough effect; inconclusive means small, poorly fitted or top-dose-only effect; inactive means no such curve, though single readings can be large or run the other way.

Target: Cellular tumor antigen p53 (Homo sapiens) (UniProt P04637)
Sequence (P04637 whole entry, looked up): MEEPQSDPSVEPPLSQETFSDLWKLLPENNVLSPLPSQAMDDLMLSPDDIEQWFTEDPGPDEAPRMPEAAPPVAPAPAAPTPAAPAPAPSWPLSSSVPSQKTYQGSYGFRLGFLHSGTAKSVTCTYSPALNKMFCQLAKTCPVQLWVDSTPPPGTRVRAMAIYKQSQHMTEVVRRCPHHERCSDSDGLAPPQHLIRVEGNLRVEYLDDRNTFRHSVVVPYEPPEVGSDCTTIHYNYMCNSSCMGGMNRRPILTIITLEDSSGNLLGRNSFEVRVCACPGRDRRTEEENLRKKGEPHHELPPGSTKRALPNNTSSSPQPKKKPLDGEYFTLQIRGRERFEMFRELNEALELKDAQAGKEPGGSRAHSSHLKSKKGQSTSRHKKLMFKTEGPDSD
Assay: Primary qHTS for small molecule compounds that upregulate eGFP-tagged delta133p53alpha (in N-terminal) cells. (AID 2060322); further: nearly all actives have a fitted effect of over 75% in size;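 on activation: series mostly up to about 56 µM; 0% = DMSO vehicle and 100% = reference activator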
Settings: NCI-H358 eGFP-delta133p53alpha fluorescence, 24 h; activation: stronger effect = higher value
Outline: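 NCI-H358 cells pre-induced 24 h with 10 ng/ml doxycycline to express N-terminal eGFP-delta133p53alpha, then dosed 24 h at 37C without doxycycline; fixed, Hoechst-stained, GFP intensity by laser scanning cytometry, normalized to DMSO (0%) and 57.5 uM 5-azacytidine (100%).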
Potency means the concentration at half of the fitted maximal effect.

Compound	activation	Potency
c1ccc2occc2c1	-5.08%	
Nc1nc2ccc(Cl)cc2c2nc(-c3ccco3)nn12		1.69 µM (active)
CC(C)(C)NCC(O)COc1cccc2c1C[C@H](O)[C@H](O)C2 (stereo partly drawn)	0%	
Cc1cc(NS(=O)(=O)c2ccc(N)cc2)no1	-13.4% and 7.02%	
CC1(C)S[C@H]2[C@H](NC(=O)[C@@H](N)c3ccc(O)cc3)C(=O)N2[C@@H]1C(=O)O	-5.39%	
C[C@H]1C[C@H](O)c2ccsc2S1(=O)=O	-26.6%	
CN1CCCN(C(=O)c2cccc(-c3ccc(C=C4C(=O)Nc5ccc(Cl)cc54)o3)c2)CC1	19.8%	
O=c1[nH]c(=O)n([C@H]2C[C@@H](O)[C@@H](CO)O2)cc1F	-18.9%	
CC(C)CCCC(C)N (stereo not drawn)	0.565%	
CCCC(=O)c1cc(O)c(O)cc1O	-37.9%	
CCc1ccc(CCOc2ccc(CC3SC(=O)NC3=O)cc2)nc1 (stereo not drawn)	7.53% and -1.15%	
O=C(O)c1ccc(OCCCOc2ccc(C(=O)O)cc2)cc1	-13%	
C[C@]12C=CC(=O)C=C1[C@@H](F)C[C@@H]1[C@@H]2[C@@H](O)C[C@@]2(C)[C@H]1CC[C@]2(O)C(=O)CO	7.53%	
OC[C@]1(O)OC[C@@H](O)[C@H](O)[C@@H]1O	-16.7%	
Cc1cccc(C)c1NC(=O)CC12CCCN1CCC2	5.86%	
Nc1ncnc2c1ncn2Cc1c(F)cccc1Cl	-17.6%	
CCCCCCCCCCCCCCCCCCOCC(O)CO (stereo not drawn)	-16.4%	
CCC1(c2cnc[nH]2)Cc2ccccc2C1	-7.53%	
COc1cc(C(=S)N2CCOCC2)ccc1O	-10.7%	
CN1CCN(c2c(F)cc3c(=O)c(C(=O)O)cn4c3c2OCN4C)CC1	-9.21%	
CC(=O)N[C@@H](CC(C)C)C(=O)O	0%	
CCN(CCCc1ccccc1)CCCc1ccccc1	-1.67%	

Compound	activation	Potency
C=C1CCC2[C@](C)(CO)C(O)CC[C@]2(C)C1CC=C1C(=O)OCC1O (stereo partly drawn)	-28.9%	
O=S(c1cc(Cl)cc(Cl)c1O)c1cc(Cl)cc(Cl)c1O	-0.565%	
OCCOCCN1CCN(C2=Nc3ccccc3Sc3ccccc32)CC1	7.53%	
CCN(CC)C(=O)C1CN2CCc3cc(OC)c(OC)cc3C2CC1OC(C)=O (stereo not drawn)	-9.21%	
CN(C)CCOC(c1ccccc1)c1ccc(Br)cc1 (stereo not drawn)	-6.21%	
N[C@@H](Cc1cc(I)c(O)c(I)c1)C(=O)O	4.18%	
CC=CCC=CCCC(=O)[C@H]1O[C@@H]1C(N)=O	-3.35%	
Cc1c(C)n(CCN(C)C)c2ccc(C(=O)OCCN(C)C)cc12	-11.9%	
CCN(CC)S(=O)(=O)c1ccc(C(=O)O)cc1	-11.7%	
O=C(O)Cc1csc(-c2ccc(Cl)cc2)n1	15.3%	
CCCCCCCCCCCCCCCCCCO	3.35%	
N=C(N=C(N)N)N1CCOCC1	1.67% and -4.92%	
CCC(CC)[C@H](NC(C)=O)[C@@H]1[C@H](O)[C@@H](C(=O)O)C[C@@H]1N=C(N)N	7.36%	
CCC(=O)c1ccc(O)cc1	-10%	
Cc1c(-c2cccc3c(CCCOc4cccc5ccccc45)c(C(=O)O)n(Cc4cccnc4)c23)c(COc2ccc(N3CCN([S+](=O)([O-])N(C)C)CC3)cc2)nn1C	-39.2%	
NS(=O)(=O)c1cc2c(cc1C(F)(F)F)NC(Cc1ccccc1)NS2(=O)=O (stereo not drawn)	-6.69%	
CC(=O)OCC(=O)[C@@]1(OC(C)=O)[C@@H](C)C[C@H]2[C@@H]3C[C@H](F)C4=CC(=O)C=C[C@]4(C)[C@@]3(F)[C@@H](O)C[C@@]21C	5.08%	
CN(C)CCc1c[nH]c2ccc(Cn3cncn3)cc12		21.7 µM (active)
Oc1c(Cl)cc(Cl)c(Cl)c1Cc1c(O)c(Cl)cc(Cl)c1Cl	19.8%	
O=C1O[C@H](CO)[C@@H](O)[C@H](O)[C@H]1O	6.69%	
OCCc1ccccc1	1.69%	
